Cell viability data for 40 compounds are collected here from the supplement of paper PMC6522484.

The structures appear in SMILES notation. ± gives the standard deviation of the averaged measurements.

The test system of this experiment is HCT116. The experiment is described as follows: cell viability (CellTiter-Glo) relative to plate median (fraction of plate median); higher = more viable cells. To be noted: 10 µM; treatment time 24 h; reporter: TCF4/Wnt. An outline of the steps: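 Each value averages two independent replicates in which the well signal was normalised to the plate median (webcellHTS2, additive, without log transformation). The signal was firefly luciferase or CellTiterGlo luminescence, read on parallel plates with a Tecan F500. The cells were colorectal cancer lines with stable lentiviral TCF/Wnt firefly luciferase reporters in 384-well plates, dosed 24 h after seeding with kinase inhibitor library compounds at a final 10 µM for 24 h.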
In the case of `CC(C)(C)c1cc(/C=C(\C#N)C(N)=S)cc(C(C)(C)C)c1O` [Tyrphostin AG 879 (AG 879)], the cell viability came to 0.979 ± 0.1. For the compound `C=CC(=O)Nc1cc2c(Nc3ccc(F)c(Cl)c3)ncnc2cc1OCCCN1CCOCC1` [CI-1033 (Canertinib)], the cell viability was found to be 0.968 ± 0.059. With `NCC(=O)Nc1ccc(-n2nc(C(F)(F)F)cc2-c2ccc3c(ccc4ccccc43)c2)cc1` the figure was 0.833 ± 0.13; with `COc1ccc(-c2cc3c(C)nc(N)nc3n([C@H]3CC[C@H](OCCO)CC3)c2=O)cn1`, 0.68 ± 0.15; with `Clc1ccc(C2(c3ccc(-c4cn[nH]c4)cc3)CCNCC2)cc1`, 1.03 ± 0.13.

Compound `C[S+]([O-])c1ccc(-c2nc(-c3ccc(F)cc3)c(-c3ccncc3)[nH]2)cc1` (stereo not given) displayed a cell viability of 1.11 ± 0.035. The figure for `C=CC(=O)Nc1ccc2ncnc(Nc3ccc(OCc4cccc(F)c4)c(Cl)c3)c2c1` is 0.998 ± 0.017. With `CCn1nnc2c(N3CCOCC3)nc(-c3ccc(NC(=O)Nc4ccc(C(=O)N5CCN(C)CC5)cc4)cc3)nc21` the figure was 0.683 ± 0.11; with `O=c1cc(N2CCOCC2)oc2c(-c3cccc4c3sc3ccccc34)cccc12`, 1 ± 0.094; with `Cc1cnc(Nc2ccc(N3CCN(C)CC3)cc2)nc1Nc1cccc(S(=O)(=O)NC(C)(C)C)c1`, 0.514 ± 0.17. With `COc1ccc(S(=O)(=O)N(C(C)=O)c2ccccc2/C=C/c2cc[n+]([O-])cc2)cc1` the figure was 0.619 ± 0.28; with `COc1cc2ncnc(Nc3ccc(F)c(Cl)c3)c2cc1OCCCN1CCOCC1` [Gefitinib (Iressa)], 0.961 ± 0.052. `CN1CCN(c2cccc(Nc3nc4c(-c5ccc(S(C)(=O)=O)cc5)cccn4n3)c2)CC1`: the cell viability came to 0.871 ± 0.031. With `CC(=O)Nc1nc(C)c(-c2ccc(Cl)c(S(=O)(=O)NCCO)c2)s1` the figure was 0.974 ± 0.051; with `CCC[C@H](NC(=O)/C(C#N)=C/c1cccc(Br)n1)c1ccccc1`, 0.13 ± 0.066; with `CCS(=O)(=O)c1cccc(-c2cc(C(=O)NC3CCN(C)CC3)c(C)c3[nH]c4ncc(C)cc4c23)c1`, 0.522 ± 0.23.

Take `CC(C)n1nc(-c2ccc3oc(N)nc3c2)c2c(N)ncnc21`: the cell viability worked out at 0.624 ± 0.1.

`COc1cc2c(N3CCN(C(=O)Nc4ccc(OC(C)C)cc4)CC3)ncnc2cc1OCCCN1CCCCC1` [Tandutinib (MLN518)] showed a cell viability of 1.09 ± 0.028. The figure for `O=C1NC(=O)C(c2ccccc2[N+](=O)[O-])=C1Nc1ccc(O)c(Cl)c1` is 1.06 ± 0.05; for `COc1cccc(-c2cc(=O)c3ccccc3o2)c1N` it is 1.19 ± 0.071. With `Cc1ccc(NC(=O)c2ccc(CN3CCN(C)CC3)cc2)cc1Nc1nccc(-c2cccnc2)n1` [Imatinib (Gleevec)] the figure was 0.993 ± 0.024; with `COc1cc2c(Nc3ccc(NC(=O)c4ccccc4)cc3)ncnc2cc1OCCCN1CCOCC1`, 1.01 ± 0.041; with `CC(C)CC(=O)Nc1n[nH]c2c1CN(C(=O)C1CCN(C)CC1)C2(C)C`, 0.793 ± 0.13. The figure for `CNC(=O)Nc1ccc(-c2nc(N3CC4CCC(C3)O4)c3cnn(C4CCC5(CC4)OCCO5)c3n2)cc1` is 0.805 ± 0.11. `CCOc1cc2ncc(C#N)c(Nc3ccc(OCc4ccccn4)c(Cl)c3)c2cc1NC(=O)/C=C/CN(C)C` [Neratinib (HKI-272)] displayed a cell viability of 0.982 ± 0.083. The figure for `N#CCNC(=O)c1ccc(-c2ccnc(Nc3ccc(N4CCOCC4)cc3)n2)cc1` is 1.25 ± 0.078; for `Cc1ncc(-c2ccnc(Nc3ccc(S(C)(=O)=O)cc3)n2)n1C(C)C` it is 0.766 ± 0.3. The figure for `O=C(O)c1ccc2c(c1)nc(Nc1cccc(Cl)c1)c1ccncc12` [cx-4945 (Silmitasertib)] is 0.839 ± 0.042. The figure for `CC(=O)Nc1cccc(-n2c(=O)n(C3CC3)c(=O)c3c(Nc4ccc(I)cc4F)n(C)c(=O)c(C)c32)c1` is 0.9995 ± 0.00071; for `Nc1ncnc2c1c(-c1cccc(OCc3ccccc3)c1)cn2C1CC(CN2CCCC2)C1` (stereo not given) it is 0.67 ± 0.095. Compound `COc1cc2c(Oc3ccc(NC(=O)C4(C(=O)Nc5ccc(F)cc5)CC4)cc3F)ccnc2cc1OCCCN1CCOCC1` showed a cell viability of 0.845 ± 0.12. With `CCN1CCN(c2ccc(Nc3cc(N(C)C(=O)Nc4c(Cl)c(OC)cc(OC)c4Cl)ncn3)cc2)CC1` the figure was 1.16 ± 0.092; with `Cc1[nH]c(/C=C2\C(=O)Nc3ccccc32)c(C)c1CCC(=O)O`, 1.08 ± 0.13; with `CN1CCN(c2ccc3nc(-c4c(N)c5c(F)cccc5[nH]c4=O)[nH]c3c2)CC1` [Dovitinib Dilactic acid (TKI258 Dilactic acid)], 0.967 ± 0.13. `Cc1[nH]c(/C=C2\C(=O)Nc3ccc(S(=O)(=O)Cc4c(Cl)cccc4Cl)cc32)c(C)c1C(=O)N1CCC[C@@H]1CN1CCCC1` showed a cell viability of 0.826 ± 0.33.

With `COc1cc(Nc2ncc(F)c(Nc3ccc4c(n3)NC(=O)C(C)(C)O4)n2)cc(OC)c1OC` [R406(free base)], the cell viability was determined as 1.2 ± 0.05. The figure for `Cc1ccc(F)c(NC(=O)Nc2ccc(-c3cccc4[nH]nc(N)c34)cc2)c1` [Linifanib (ABT-869)] is 0.764 ± 0.03.

Consider `N#CC(=C(/N)Sc1ccccc1N)/C(C#N)=C(\N)Sc1ccccc1N`, for which the cell viability was determined as 0.938 ± 0.043.

For `c1cncc(CN2CCC(n3ncc4c(N5CCOCC5)nc(-c5ccc6[nH]ccc6c5)nc43)CC2)c1`, the cell viability is 0.858 ± 0.052. In the case of `CCn1c(-c2nonc2N)nc2c(C#CC(C)(C)O)ncc(OC[C@H]3CCCNC3)c21`, the cell viability was found to be 0.805 ± 0.0057.
